{"source": "PubChem BioAssay (Tox21)", "note": "Inconclusive results are not listed. A call without a number means that no potency is given here. The source made the active and inactive calls. Calls follow the shape of the dose curve; as a rule, active = well fitted cell-killing curve with a large enough effect in the repeat runs; inconclusive = weak or mixed curves; inactive = flat fitted curve, though single readings scatter. Potency is read from the fitted curve at half-maximal effect.", "data": [{"test": "qHTS assay to identify small molecule antagonists of the estrogen receptor beta (ER-beta) signaling pathway - cell viability counter screen (AID 1259382); also: nearly all actives have a fitted effect of over 55% in size", "details": "ER-beta-UAS-bla HEK293T viability, CellTiter-Glo luminescence, 16 h; series mostly up to 92.4 µM", "description": "U.S. Tox21 Program National Center for Advancing Translational Sciences [NCATS] NIH Chemical Genomics Center [NCGC] U.S. Environmental Protection Agency [EPA] National Institutes of Environmental Health Sciences [NIEHS] National Toxicology Program [NTP] U.S. Food and Drug Administration [FDA] Tox21 Assay Overview: Estrogen receptor (ER), a nuclear hormone receptor, plays an important role in development, metabolic homeostasis and reproduction. Two subtypes of ER, ER-alpha and ER-beta, have similar expression patterns with some uniqueness in both types. Endocrine disrupting chemicals (EDCs) and their interactions with steroid hormone receptors like ER causes disruption of normal endocrine function. To identify the compounds that inhibit ER signaling, an ER-beta-UAS-bla GripTite cell line (Life Technologies, Madison, WI, USA) containing a beta-lactamase reporter gene under the control of an UAS response element was used to screen Tox21 10K compound library. The cytotoxicity of the Tox21 compound library against the ER-beta-bla cell line was tested in parallel by measuring the cell viability using CellTiter-Glo assay in the same wells.\nTox21 Assay Protocol Summary: ER-beta-UAS-bla HEK293T cells were dispensed at 2,000 cells/4 uL of assay medium containing 2% charcoal stripped FBS per well into black wall/clear-bottom 1536-well plates using a Multidrop Combi (ThermoFisher Scientific, Waltham, MA) dispenser. After the assay plates were incubated at a 37C and 5% CO2 for 6 hr, 23 nL of compounds dissolved in DMSO, positive controls or DMSO only was transferred to the assay plate by a Pintool station (Kalypsys, San Diego, CA), followed by addition of 1 uL (1nM as final concentration) of 17-beta-estradiol (E2) in assay medium using a Flying Reagent Dispenser (FRD, Aurora Discovery, San Diego, CA). The plates were incubated at 37C and 5% CO2 for 16 hr. Then 1 uL of LiveBLAzer B/G FRET substrate was added using a Flying Reagent Dispenser, the plates were incubated at room temperature for 2 hours, and fluorescence intensity was measured by an Envision plate reader (PerkinElmer, Shelton, CT). For cell viability readout that measures cytotoxicity, 4 uL/well of CellTiter-Glo reagent was added into the assay plates using a FRD. After 30 min incubation at room temperature, the luminescence intensity in the plates was measured using a ViewLux (PerkinElmer) plate reader.", "values": [{"smiles": "CCCCCCCCCCC(=O)O", "Potency": "inactive"}, {"smiles": "CS(=O)(=O)c1ccc(-c2cn3ccccc3n2)cc1", "Potency": "inactive"}, {"smiles": "C=C1C[C@@]23CC[C@H]4[C@@](C)(CCC[C@@]4(C)C(=O)O[C@@H]4O[C@H](CO)[C@@H](O)[C@H](O)[C@H]4O)[C@@H]2CC[C@]1(O[C@@H]1O[C@H](CO)[C@@H](O)[C@H](O[C@@H]2O[C@H](CO)[C@@H](O)[C@H](O)[C@H]2O)[C@H]1O[C@@H]1O[C@H](CO)[C@@H](O)[C@H](O)[C@H]1O)C3", "Potency": "inactive"}, {"smiles": "Oc1c(I)cc(I)c2cccnc12", "Potency": "inactive"}, {"smiles": "O=C(CCc1ccc(O)cc1)c1c(O)cc(O)cc1O", "Potency": "inactive"}, {"smiles": "C[C@@H](O[C@H]1OCCN(Cc2n[nH]c(=O)[nH]2)[C@H]1c1ccc(F)cc1)c1cc(C(F)(F)F)cc(C(F)(F)F)c1", "Potency": "29.8 µM (active)"}, {"smiles": "CC(=O)Nc1cc(S(=O)(=O)O)cc2cc(S(=O)(=O)O)c(N=Nc3ccccc3)c(O)c12", "Potency": "inactive"}, {"smiles": "CN1CCCN=C1COC(=O)C(O)(c1ccccc1)C1CCCCC1", "note": "(stereo not given)", "Potency": "inactive"}, {"smiles": "CCCCCCCC/C=C\\CCCCCCCCCCCC(=O)O", "Potency": "inactive"}, {"smiles": "O=C1c2ccccc2C(=O)C1(O)O", "Potency": "inactive"}, {"smiles": "CCOC(=O)/C=C/C(=O)OCC", "Potency": "inactive"}, {"smiles": "CC1=C(Br)C(=O)C(Br)=C/C1=C(/c1ccccc1S(=O)(=O)O)c1cc(Br)c(O)c(Br)c1C", "Potency": "inactive"}, {"smiles": "CNC(=O)c1cnn(-c2nc(N)c3ncn([C@@H]4O[C@H](CO)[C@@H](O)[C@H]4O)c3n2)c1", "Potency": "inactive"}, {"smiles": "CC1(C)[C@H](C(=O)O)N2C(=O)C[C@H]2S1(=O)=O", "Potency": "inactive"}, {"smiles": "COc1ccccc1Oc1c(NS(=O)(=O)c2ccc(C(C)(C)C)cc2)nc(-c2ncccn2)nc1OCCO", "Potency": "inactive"}, {"smiles": "CCOC(=O)[C@H](CCc1ccccc1)N[C@@H](C)C(=O)N(CC(=O)O)C1Cc2ccccc2C1", "Potency": "11.9 µM (active)"}, {"smiles": "COc1cc(C(=O)NC2CCN(C)CC2)ccc1Nc1ncc2c(n1)N(C1CCCC1)CC(F)(F)C(=O)N2C", "Potency": "15.8 µM (active)"}, {"smiles": "Cc1cc(O)c(C)c(C)c1O", "Potency": "inactive"}, {"smiles": "O=c1c(O)c(-c2ccc(O)cc2)oc2cc(O)cc(O)c12", "Potency": "inactive"}, {"smiles": "c1cc(N(CC2CO2)CC2CO2)ccc1Cc1ccc(N(CC2CO2)CC2CO2)cc1", "note": "(stereo not given)", "Potency": "inactive"}, {"smiles": "CCC1CO1", "note": "(stereo not given)", "Potency": "inactive"}, {"smiles": "CC(C)C=O", "Potency": "inactive"}, {"smiles": "Cc1cc2c(OCC(CNC(C)(C)C)OC(=O)c3ccccc3)cccc2[nH]1", "note": "(stereo not given)", "Potency": "inactive"}, {"smiles": "CC(C)=CCC1C(=O)N(c2ccccc2)N(c2ccccc2)C1=O", "Potency": "inactive"}, {"smiles": "CC(=O)OCC(=O)NCCCOc1cccc(CN2CCCCC2)c1", "Potency": "inactive"}, {"smiles": "COC(=O)CCS", "Potency": "inactive"}, {"smiles": "O=C(O)CCCCCCCCCCCBr", "Potency": "inactive"}, {"smiles": "CC(=O)OCCN(CCOC(C)=O)c1ccc(N=Nc2ccc([N+](=O)[O-])cc2C#N)cc1", "Potency": "inactive"}, {"smiles": "CC=C(Cl)Cl", "Potency": "inactive"}, {"smiles": "C=C/C(C)=C/C/C=C(\\C)CCC=C(C)C", "Potency": "inactive"}, {"smiles": "CO[C@]1(NC(=O)CSC(F)F)C(=O)N2C(C(=O)O)=C(CSc3nnnn3CCO)CO[C@H]21", "Potency": "inactive"}, {"smiles": "CC(CO)CO", "Potency": "inactive"}, {"smiles": "C=Cc1ccc(S(=O)(=O)O)cc1", "Potency": "inactive"}, {"smiles": "CC(C)C(O)(c1ccc(OC(F)(F)F)cc1)c1cncnc1", "note": "(stereo not given)", "Potency": "inactive"}, {"smiles": "O=[N+]([O-])c1ccc(Nc2ccc(Nc3ccccc3)c(S(=O)(=O)O)c2)c([N+](=O)[O-])c1", "Potency": "inactive"}, {"smiles": "CC1(C)S[C@@H]2[C@H](NC(=O)C(c3ccccc3)S(=O)(=O)O)C(=O)N2[C@H]1C(=O)O", "note": "(stereo not given in full)", "Potency": "inactive"}, {"smiles": "COc1cc(N)c(Cl)cc1C(=O)NC1CCN(CCCOc2ccc(F)cc2)CC1OC", "note": "(stereo not given)", "Potency": "inactive"}, {"smiles": "Cc1ccc(C(C)(C)O)cc1", "Potency": "inactive"}, {"smiles": "CN(C(=O)CN(CCO)CC(=O)N(C)C(C)(C)Cc1ccccc1)C(C)(C)Cc1ccccc1", "Potency": "inactive"}, {"smiles": "CC(C)(O)c1ccc(CNC(=O)c2cccnc2Oc2ccc3nonc3c2)cc1", "Potency": "inactive"}]}]}
